In PubChem BioAssay one finds red/green cell ratio (normalised) and normalised cell number data, which are given here for 39 compounds.

Activity calls are given as the source filed them.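 The calls were made as follows: active = compounds killing one labelled cell type while sparing the other, by normalised counts and ratio limits, not self-fluorescent; inactive = the rest.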

A short description of the first assay: EMT-state selective cytotoxicity in co-culture – imaging, PC-3E GFP, TEM4-18 mCherry, primary screen (AID 1345086).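 Also: cells exposed to compound for 72 h before imaging.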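 As to red/green cell ratio (normalised): normalised mesenchymal count divided by normalised epithelial count so high means epithelial killing.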 Conditions: PC-3E GFP / TEM4-18 mCherry co-culture, imaging cell counts; at 1 µM; actives lie on both sides; counts scaled to control wells, 1 = unselective.
On to `COc1ccccc1OCC(O)COC(N)=O` (stereo unspecified), for which the red/green cell ratio (normalised) was 0.97 (inactive).
Still for that read-out and setting: for `COC(=O)Nc1nc2ccc(C(=O)c3ccccc3)cc2[nH]1` the value was 1.27 (inactive); for `CCn1cc(C(=O)O)c(=O)c2cc(F)c(N3CCN(C)CC3)cc21`, 1.22 (inactive).
Take `Cn1cnc([N+](=O)[O-])c1Sc1ncnc2nc[nH]c12`: the red/green cell ratio (normalised) is 0.98 (inactive).
The same measure, in the same setting: for `c1ccc2[nH]c(-c3cscn3)nc2c1` the value was 1.18 (inactive); for `Cc1onc(-c2c(Cl)cccc2Cl)c1C(=O)N[C@@H]1C(=O)N2[C@@H]1SC(C)(C)[C@@H]2C(=O)O`, 1.32 (inactive).
For the compound `Clc1ccc2c(c1)C(N1CCNCC1)=Nc1ccccc1O2`, the red/green cell ratio (normalised) is 1.17 (inactive).
As for `CO[C@@]1(NC(=O)Cc2cccs2)C(=O)N2C(C(=O)O)=C(COC(N)=O)CS[C@@H]21`, the red/green cell ratio (normalised) is 1.1 (inactive).
`CCc1cccc2c3c([nH]c12)C(CC)(CC(=O)O)OCC3` (stereo unspecified): the red/green cell ratio (normalised) is 1.13 (inactive).
The same measure, in the same setting: the result for `CC(C)(C)NCC(O)COc1cccc2c1C[C@H](O)[C@H](O)C2` (stereo partly specified) reads 1.06 (inactive); that for `O=S(=O)(O)CCS`, 1 (inactive).
Still for that read-out and setting: the result for `O=c1[nH]cc(F)c(=O)[nH]1` reads 0.94 (inactive).

The same assay, now with this note: PC-3E GFP / TEM4-18 mCherry co-culture, imaging cell counts; measured here: epithelial PC-3E GFP cell survival; at 1 µM.
Regarding `OCCN1CCN(CCCN2c3ccccc3Sc3ccc(C(F)(F)F)cc32)CC1`, the normalised cell number worked out at 0.78.
On the same count and under the same terms, the result for `NS(=O)(=O)c1cc2c(cc1Cl)NC=NS2(=O)=O` reads 0.39; that for `O=C1C(CCS(=O)c2ccccc2)C(=O)N(c2ccccc2)N1c1ccccc1` (stereo unspecified), 0.93; that for `Cc1ccc(-c2cc(C(F)(F)F)nn2-c2ccc(S(N)(=O)=O)cc2)cc1`, 1.08.
Still for that read-out and setting: the result for `CN[C@H]1CC[C@@H](c2ccc(Cl)c(Cl)c2)c2ccccc21` reads 0.93.
In the case of `Cc1ccccc1C(OCCN(C)C)c1ccccc1` (stereo unspecified), the normalised cell number came to 0.78.
In the case of `CCc1nc(N)nc(N)c1-c1ccc(Cl)cc1`, the normalised cell number was determined as 0.9.
Take `COc1cc2nc(N(C)CCCNC(=O)C3CCCO3)nc(N)c2cc1OC` (stereo unspecified): the normalised cell number was 1.18.
Still for that read-out and setting: for `CN(C)CCOC(c1ccc(Cl)cc1)c1ccccn1` (stereo unspecified) the value was 1.14.
As to `N[C@@H](C(=O)N[C@@H]1C(=O)N2C(C(=O)O)=C(Cl)CS[C@H]12)c1ccccc1`, the normalised cell number was 0.9.
In turn, `Nc1ncn([C@@H]2O[C@H](CO)[C@@H](O)[C@H]2O)c(=O)n1` yielded a normalised cell number of 0.83.
On the same count and under the same terms, for `NCc1ccc(S(N)(=O)=O)cc1` the value was 0.74.
The same measure, in the same setting: the result for `Cc1ncc([N+](=O)[O-])n1CC(C)O` (stereo unspecified) reads 1.13; that for `Cc1ccc(C)c(OCCCC(C)(C)C(=O)O)c1`, 0.82; that for `CN1CCCC(n2nc(Cc3ccc(Cl)cc3)c3ccccc3c2=O)CC1` (stereo unspecified), 1.16.
`NS(=O)(=O)c1cc2c(cc1C(F)(F)F)NC(Cc1ccccc1)NS2(=O)=O` (stereo unspecified) showed a normalised cell number of 1.12.
The same measure, in the same setting: for `COC1=CC(=O)C[C@@H](C)[C@]12Oc1c(Cl)c(OC)cc(OC)c1C2=O` the value was 1.41.
The same measure, in the same setting: the result for `Cc1cn([C@H]2C[C@H](N=[N+]=[N-])[C@@H](CO)O2)c(=O)[nH]c1=O` reads 1.06.
Still for that read-out and setting: the result for `CN(CCOc1ccc(CC2SC(=O)NC2=O)cc1)c1ccccn1` (stereo unspecified) reads 1.63; that for `COc1ccc(OC)c(C(O)CNC(=O)CN)c1` (stereo unspecified), 1.01.
`OC(CCN1CCCC1)(c1ccccc1)C1CCCCC1` (stereo unspecified) displayed a normalised cell number of 0.98.
With `NC(=O)N1c2ccccc2CC(=O)c2ccccc21`, the normalised cell number came to 1.04.
Same read-out and setting: the result for `CCCNCC(O)COc1ccccc1C(=O)CCc1ccccc1` (stereo unspecified) reads 1.35; that for `C/C=C/C(=O)N(CC)c1ccccc1C`, 0.88; that for `CCCCCCNC(=O)n1cc(F)c(=O)[nH]c1=O`, 0.88.
Still for that read-out and setting: the result for `NC(=O)c1cnccn1` reads 0.91; that for `CN(C)CCc1c[nH]c2ccc(C[C@H]3COC(=O)N3)cc12`, 1.02.
Still for that read-out and setting: the result for `COc1ccccc1OCC(O)COC(N)=O` (stereo unspecified) reads 1.19.
With `COC(=O)Nc1nc2ccc(C(=O)c3ccccc3)cc2[nH]1`, the normalised cell number was 0.23.
`CCn1cc(C(=O)O)c(=O)c2cc(F)c(N3CCN(C)CC3)cc21` displayed a normalised cell number of 1.13.
On the same count and under the same terms, the result for `Cn1cnc([N+](=O)[O-])c1Sc1ncnc2nc[nH]c12` reads 1.13; that for `c1ccc2[nH]c(-c3cscn3)nc2c1`, 0.98.
Still for that read-out and setting: for `Cc1onc(-c2c(Cl)cccc2Cl)c1C(=O)N[C@@H]1C(=O)N2[C@@H]1SC(C)(C)[C@@H]2C(=O)O` the value was 1.26; for `Clc1ccc2c(c1)C(N1CCNCC1)=Nc1ccccc1O2`, 0.23.
Regarding `CO[C@@]1(NC(=O)Cc2cccs2)C(=O)N2C(C(=O)O)=C(COC(N)=O)CS[C@@H]21`, the normalised cell number turned out to be 0.99.
Still for that read-out and setting: the result for `CCc1cccc2c3c([nH]c12)C(CC)(CC(=O)O)OCC3` (stereo unspecified) reads 0.9; that for `CC(C)(C)NCC(O)COc1cccc2c1C[C@H](O)[C@H](O)C2` (stereo partly specified), 1.04; that for `O=S(=O)(O)CCS`, 1.08.
The same measure, in the same setting: the result for `O=c1[nH]cc(F)c(=O)[nH]1` reads 0.82.
